The list is not random: actives were taken first. Their share in the collection is about 1.5%.
PABP polyA inh – PABP poly(A) RNA binding inhibitors, primary screen, biochemical, fluorescence polarization, uHTS | calls only at 35 µM | 290,000 compounds, 1% hits;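 note: calls also rest on retests at 20 µM and on dose response follow-up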
eIF4H FP inh – human eIF4H binding inhibitors, primary screen, translation initiation inhibitor project, biochemical, uHTS, fluorescence polarization | 290,000 compounds, 0.94% hits | Eukaryotic translation initiation factor 4H (Homo sapiens), Q15056 | eIF4H fluorescence polarization binding assay | inhibition, % at 35 µM | AID 2012, 2009;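 note: calls also rest on retests at 20 µM and on dose response follow-up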
MLLE-PAM2 inh – inhibitors of PABP1 MLLE–PAM2 peptide binding, primary screen, biochemical, fluorescence polarization, FITC-PAM2, GST-MLLE; inhibition, % at 20 µM; 360,000 compounds, 0.36% hits; Polyadenylate-binding protein 1 (Homo sapiens), P11940; in the data active = inhibition above about 35%, passing the limit was not always enough;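 note: plate controls were DMSO wells with GST-MLLE for no effect and wells lacking GST-MLLE protein for full effect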
eIF4E 4G PPI – eIF4E–eIF4G protein interaction inhibitors, primary screen, biochemical, uHTS, TR-FRET, eIF4GI fragment. Eukaryotic translation initiation factor 4E (Mus musculus) + Eukaryotic translation …. TR-FRET eIF4E-eIF4GI(517-606) binding, 2 h. inhibition, % at 21.7 µM. 220,000 compounds, 0.37% hits. AID 782, 2007;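 active = inhibition above about 30%, limit read from the data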;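 note: 0% = full FRET control wells and 100% = background wells lacking eIF4GI fragment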
Active calls of the source: *; i = inactive; ? = inconclusive; · = no result given; + = active, no number; [ ] = dose if it differs, or a comment. Unless noted, the rule behind the calls is not given here.

SMILES | PABP polyA inh | eIF4H FP inh | MLLE-PAM2 inh | eIF4E 4G PPI
CC(C)(C)n1nc2c(c1NC(=O)COc1ccc(Cl)cc1)CS(=O)(=O)C2 | + | + | 7 | -1
COc1ccc(-n2nnnc2C(c2cc3ccccc3o2)N2CCN(C/C=C/c3ccccc3)CC2)cc1 (configuration not stated) | · | · | 2 | ·
C/C(=N\NC(=S)NCCc1ccccc1)c1cccc(Br)c1 | i | -9 | 39* | -2
CCOC(=O)c1c(CSC(=N)N)n(-c2ccc(Br)cc2)c2cc(Br)c(OC(C)=O)cc12 | i | 5 | 1 | 37*[fluorescence artefact?]
COC(=O)c1ccc2c(=O)n(NC(=O)C(c3ccccc3)c3ccccc3)c(=S)[nH]c2c1 | i | 3 | 38* | -38
CCn1c(SCC(=O)N/N=C/c2c[nH]c3ccccc23)nnc1-c1ccc(C)cc1 | i | -4 | -60 | -2
Cc1cc(=O)[nH]c(SCC(=O)c2ccccc2)c1C#N | + | 81* | -66 | -4
CC(C)SCC(=O)Nc1ncc2c(n1)-c1ccccc1CC2 | i | 76* | -33 | 12
Cc1cccc(C)c1NC(=O)CN(C)C(=O)c1cccc(S(=O)(=O)N2CCN(c3ccc(F)cc3)CC2)c1 | · | · | -9 | ·
CCCCn1c(-c2ccc(C(C)(C)C)cc2)nc2cc3[nH]c(=O)c(C(C)C)nc3cc21 | + | 66 | -22 | ·
CCOC(=O)c1ccc2c(c1)[n+](CC)c(C)n2-c1ccccc1 | + | -9 | -120 | 6
COC(=O)c1ccc(CSc2nc3ccc(Cl)cc3[nH]2)o1 | i | 3 | · | 6
COc1cccc(/C=C/C(=O)OC(C)C(=O)Nc2c(C)n(C)n(-c3ccccc3)c2=O)c1 (configuration not stated) | i | 3 | -1 | 2
O=C(COC(=O)c1cccc(-n2cnnn2)c1)c1ccc(F)c(F)c1 | · | · | -2 | ·
COc1ccc(S(=O)(=O)NCc2ccc3c(c2)cc(C)n3C)cc1 | + | 64* | 49* | 3
CCNC(=O)C1(C)CCN(Cc2ccccc2C#N)C1 (configuration not stated) | · | · | -5 | ·
COc1ccc(C(=O)Nc2ccccc2C(N)=O)cc1 | i | 5 | -9 | 100*[fluorescence artefact?]
C[C@@H]1CN([C@H](C)CO)C(=O)CCCn2nncc2CO[C@@H]1CN(C)C(=O)C1CCCCC1 | · | · | 25 | ·
CN1C(=O)c2cccc(NCCCN3C(=O)c4ccccc4C3=O)c2C1=O | + | 66* | -4 | -30
Cc1ccc(-n2ccnc(SCC(=O)NC3CCCCC3)c2=O)cc1F | · | · | 41* | ·
O=C1CCCCC1Oc1ccc2ccc(=O)oc2c1 (configuration not stated) | i | -2 | -6 | ·
COc1ccc(O)c(N)c1 | + | 96* | · | 7
O=c1[nH]ncc(N/N=C\c2ccncc2)c1Cl | i | -9 | 0 | -1
CC(=O)Nc1ccc(-c2ccnc3c2CC(C(=O)Nc2cccc(N(C)C)c2)O3)cc1 (configuration not stated) | · | · | 4 | ·
CCC/C(=N/NC(=O)c1csc(C)c1C)c1ccc(Cl)s1 | i | + | 6 | 8
SMILES | PABP polyA inh | eIF4H FP inh | MLLE-PAM2 inh | eIF4E 4G PPI
COc1ccc(C(O)c2nc(-c3ccc4ccccc4c3)cs2)cc1 (configuration not stated) | · | · | -1 | ·
O=C(O)Cc1csc(-c2ccccc2)n1 | i | 7.1* | 3 | 2
COc1ccc(NC(=S)N/N=C2\CC(C)(C)Oc3ccc(OC)cc32)cc1 | i | -7 | 37* | 2
CCc1nc2c(OCCC3CCCCC3)cccn2c1N(C)C(=O)c1cccs1 | · | · | -19 | ·
COc1ccc2c(c1)nc(NCCCO)n2Cc1ccccc1 | i | 8 | -4 | -10
CC1(C)Cc2nc3sc4c(SCC(=O)O)ncnc4c3cc2CO1 | i | -4 | 7 | -2
CC(C)c1nnc(NC(=O)c2ccc(N3C(=O)CCC3=O)cc2)s1 | i | -15 | -3 | 5
COC(=O)Nc1nnc(-c2ccncc2)s1 | i | -8 | 36* | 2
OC[C@@H]1CN(Cc2cccc3ccccc23)C[C@H](n2cnc3c(NCc4ccco4)ncnc32)O1 | · | · | 4 | ·
Cc1nc(NC(=S)NC(=O)c2ccccc2)sc1C(=O)N(C)C | i | -10 | 42* | -1
CCOC(=O)CC(NS(=O)(=O)c1ccc2[nH]cc(C(=O)O)c(=O)c2c1)c1ccc(OCC)c(OC)c1 (configuration not stated) | + | 79* | -4 | ·
COc1cc(/C=C/CNC[C@H]2O[C@@H](n3cnc4c(=O)[nH]c(N)nc43)[C@H](O)[C@@H]2O)ccc1O | · | · | -3 | ·
COc1ccccc1CNC(=O)COC(=O)c1cc(-c2ccco2)nc2ccccc12 | + | 90* | -12 | 0
CCOC(=O)C(C)Sc1ccc2nnc(-c3ccc(F)cc3)n2n1 (configuration not stated) | i | -6 | -10 | 51*
CN(C)CCCOc1ccc(-c2ccc3nncn3c2)cn1 | · | · | -1 | ·
CSc1nc(NCCN(C)C)c2sc3nc(-c4ccco4)c4c(c3c2n1)CCC4 | · | · | -12 | ·
CC(=O)Nc1cccc(-c2ccnc3c2CC(C)(C(=O)Nc2ccc(Cl)cc2)O3)c1 (configuration not stated) | · | · | 2 | ·
N#Cc1c2c(c(-c3ccco3)[nH]c1=O)CCCC2 | i | 10 | 42* | 5
O=C(CC[C@H]1O[C@@H](n2ccc(=O)[nH]c2=O)[C@H](O)[C@@H]1O)N[C@H](Cc1ccccc1)C(=O)NC1CCCCC1 | · | · | 12 | ·
O=C(NCCN1CCOCC1)c1nn2c(c1Cl)NC(c1ccccc1)CC2C(F)(F)F (configuration not stated) | i | 82 | 3 | 45*
CSc1nsc(/C=C/Nc2ccc(F)cc2)c1C#N | + | 77* | -30 | 1
Cc1ccc(NC(=O)CN2C(=O)N/C(=C/c3ccco3)C2=O)cc1 | + | 90* | 19 | 15
Cc1ccc(N2C(=O)C3C4C=CC(CNC(=S)Nc5cccc(Cl)c5)(O4)C3C2=O)cc1 (configuration not stated) | i | 4 | 41* | 1
O=C(CSC1=Nc2ccccc2C2=NC(CC(=O)NC3CCCCC3)C(=O)N12)NCc1ccco1 (configuration not stated) | ? | ? | 49* | 6
O=C(/C=N/O)Nc1cccnc1 | i | 2 | -2 | 0
SMILES | PABP polyA inh | eIF4H FP inh | MLLE-PAM2 inh | eIF4E 4G PPI
Nc1cccc(C2=Nc3cccc4cccc(c34)N2)c1 | i | 13 | 3 | 18
Cc1cc2cc(CNC(=O)C(C)Oc3ccccc3)ccc2n1C (configuration not stated) | + | 73 | 26 | -4
O=C1CN(C(=O)COC(=O)c2cccs2)c2ccccc2N1 | · | · | 10 | ·
CC(=O)c1sc2nc(-c3ccco3)ccc2c1N | + | 91* | 30 | 14
COc1ccc(/C(C)=N/N=C(N)N)c(O)c1 | i | -2 | -4 | 1
Cc1cccn2c(=O)c3cc(C#N)c(=NC(=O)c4ccncc4)n(CCCOC(C)C)c3nc12 | + | 75* | 7 | 3
O=C(c1cccc(S(=O)(=O)NCc2ccccc2)c1)N1CCN(c2cccc(C(F)(F)F)c2)CC1 | + | 16 | 12 | ·
Oc1ccc(NC(=S)Nc2ccc(F)cc2)cc1 | i | -7 | 14 | ·
COc1cccc(N2C(=O)CC(N3CCc4ccccc43)C2=O)c1 (configuration not stated) | i | -8 | 14 | -12
CS(=O)(=O)Nc1ccc(C(=O)NCCSCc2ccco2)cc1 | i | -11 | 25 | -5
O=C(O)CCn1c(-c2ccccn2)nc2ccccc21 | i | 91* | -4 | ·

Screening results (PubChem)
